Bioassay records (PubChem)
SMN2 splice up: SMN2 splice variant enhancement; HEK293 SMN2-luciferase splicing reporter, luminescence, 30-36 h; Potency, µM (highest dose often 46.1 µM), without a hit: at the top dose activity change, positive = activation, most hits filed as activators; 210,000 tested, 2.8% active; note: % of control where 0% means no effect; nearly all actives have a fitted effect of over 55% in size
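HEK293 cells carry an SMN2 […]–luciferase reporter in which exon 7 inclusion puts luciferase in frame. Cells were plated 10-12 h before compound addition, then incubated 30-36 h at 37C. ONE-Glo luminescence was read; sodium butyrate at 4.5 mM final served as control.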
Rab9 prom act: activators of Rab9 promoter. Huh7 Rab9 promoter-luciferase reporter, luminescence, 24 h. AID 485297. 320,000 tested, 2.8% active. Potency, µM (top dose mostly 9.22 µM), without a hit: top-dose activation, negative = inhibition, hits mostly activators; note: % of control where 0% means no effect; nearly all actives have a fitted effect of over 60% in size
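Cell-based reporter: Huh7 stable for Rab9 promoter-driven luciferase, plated in reduced-serum medium with 10% FBS at 1500 cells/well, compound-treated 24 h at 37 °C, luminescence read after 10 min reagent.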
ELG1 DNA repair: blocks ELG1-dependent DNA repair in HEK293T cells; 330,000 tested, 2.3% active; Potency, µM (top dose mostly 46.1 µM), for inactives: top-dose activity change, negative = inhibition, usual class: inhibitors; HEK293T ELG1-luciferase reporter, luminescence, 16 h; DNA damage induced by 5-fluorouridine; note: % is set by controls: 0 for no effect and ±100 for the full control effect; nearly all actives have a fitted effect of over 55% in size
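Reporter activity after DNA damage by 5-fluorouridine is monitored. Compound-treated cells incubate 16 hr at 37 °C, then ONE-Glo is added for 30 min before luminescence reading.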
ELG1 genotox: induces genotoxicity in HEK293T cells with luciferase-tagged ELG1; HEK293T ELG1-luciferase reporter, luminescence, 16 h; Potency, µM (titrated, usually from 46 µM), for inactives: at the top dose activity change, positive = activation, most hits filed as activators; 330,000 tested, 1.3% active; note: % of control where 0% means no effect; nearly all actives have a fitted effect of over 60% in size
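Step 1: seed 2,000 HEK293T ELG1-luciferase cells per well. Step 2: add compound or DMSO, incubate 16 hr at 37 °C. Step 3: ONE-Glo, 30 min at room temperature, read luminescence.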
NPC1 prom act: NPC1 promoter activation; Potency, µM (series often up to 9.22 µM), inactives show at the top dose activation, actives largely listed as activators; AID 485313; Huh7 NPC1 promoter luciferase reporter, 24 h; 320,000 tested, 2.4% active; note: % of control where 0% means no effect; nearly all actives have a fitted effect of over 60% in size
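Cells: Huh7 expressing luciferase under the NPC1 promoter, 1500/well. Seeded 2 h, compound added, incubated 24 h at 37 °C. Luciferase reagent, 10 min ambient, then luminescence.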
FLuc modulator: counter-screen for miR-21 project: firefly luciferase inhibitors or activators; P08659; Potency, µM (titrated, usually from 57.5 µM), without a hit: at the top dose activity change, negative = inhibition, actives largely listed as inhibitors; purified FLuc, Km substrates, luminescence inhibition; 360,000 tested, 6.9% active; AID 588342;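 note: plate controls were vehicle for no effect and reference inhibitor for full effect; nearly all actives have a fitted effect of over 55% in size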
Target sequence (P08659 whole entry, looked up): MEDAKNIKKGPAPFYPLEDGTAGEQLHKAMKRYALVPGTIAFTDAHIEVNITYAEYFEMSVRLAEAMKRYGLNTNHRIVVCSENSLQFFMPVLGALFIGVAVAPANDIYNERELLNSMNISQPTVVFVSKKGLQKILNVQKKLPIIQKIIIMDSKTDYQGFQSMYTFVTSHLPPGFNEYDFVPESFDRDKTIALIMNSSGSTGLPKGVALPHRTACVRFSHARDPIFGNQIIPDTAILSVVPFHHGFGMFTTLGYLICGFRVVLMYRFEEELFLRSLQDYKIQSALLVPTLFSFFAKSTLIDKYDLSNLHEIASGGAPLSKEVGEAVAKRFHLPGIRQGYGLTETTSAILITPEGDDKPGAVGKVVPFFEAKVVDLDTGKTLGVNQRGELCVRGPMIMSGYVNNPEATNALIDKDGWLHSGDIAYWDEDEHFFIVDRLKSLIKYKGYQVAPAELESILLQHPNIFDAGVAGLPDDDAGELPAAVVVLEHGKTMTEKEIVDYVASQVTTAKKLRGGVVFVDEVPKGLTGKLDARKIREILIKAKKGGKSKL
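Purified P. pyralis luciferase, 10 nM final, with Km-level 10 uM D-luciferin and 10 uM ATP in 50 mM Tris acetate pH 7.5, 10 mM Mg acetate, 0.01% Tween-20, 0.05% BSA; 6-point qHTS titration about 60 µM downward; luminescence read.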
Active calls of the source: *; ? = inconclusive; . = no result given; [ ] = remark or other dose. This is a sample that favours compounds with a hit; in the whole collection about 9.4% have one here. Calls come from the whole dose curve; as a rule, active = well fitted curve in the direction sought with a large enough effect; inconclusive = small, poorly fitted or top-dose-only effect, or another doubt; inactive = no such curve, though single readings can be large; an effect the other way counts as inactive or inconclusive. Potency is the fitted concentration of half-maximal effect.

SMILES	SMN2 splice up	Rab9 prom act	ELG1 DNA repair	ELG1 genotox	NPC1 prom act	FLuc modulator
Cc1ccc(-n2c3c(cc(-c4nc(-c5ccc(Cl)cc5)cs4)c2=O)C(=O)CC(C)(C)C3)cc1	-4.7%	.	.	.	.	-0.2%
COc1ccccc1C(=O)NC(=S)N1CCCc2ccccc21	-86.8%	7.5%	?	10.2%	-17.4%	21.3µM*
Cc1cc(C)nc(Nc2ccc(O)cc2)n1	.	-6.9%	7.1%	2.2%	-1.6%	-6.2%
COC(=O)c1sc(C(C)(C)C)cc1CS(=O)(=O)c1ccccn1	.	-3.5%	16.4µM*	-0.3%	12.5%	1.6%
COc1ccccc1NC(=O)CN1CCN(C2c3ccccc3-c3ccccc32)CC1	?	-3.3%	3.66µM*	-13.6%	2.1%	0.3%
c1cncc(CSc2ccc(-c3cccs3)nn2)c1	14.8%	3.55µM*	11.7%	15.0%	?	16.9µM*
Cc1nc(-c2ccc(NC(=O)c3ccccc3C)cc2)cs1	.	1.58µM*	?	13.0%	1.41µM*	3.38µM*
CCCCOC(=O)c1ccc(NC(=O)c2ccoc2C)cc1	?	?	-3.2%	20.6µM*	20.6%	?
COC(=O)c1cc2occc2n1CC(=O)Nc1ccc(C(C)C)cc1	-4.9%	.	.	.	.	-4.8%
CC(C)NC(=O)CCC(=O)N1Cc2ccccc2Oc2ncccc21	.	.	.	.	.	2.0%
CCOc1ccc(-c2oc3ccc(C)cc3c(=O)c2O)cc1	-6.1%	.	.	.	.	0.7%
Nc1n[nH]c2c1C1(CCCCC1)Cc1ccccc1-2	-12.4%	8.1%	0.0%	-9.6%	12.7%	-3.6%
Cc1cccc2cc3c(nc12)-c1ccccc1C3=O	.	3.5%	?	?	1.0%	15.1µM*
COc1ccc(-c2nc3c(c4c2C[C@H](c2ccccc2)OC4)CN(C(=O)NCc2ccco2)CC3)c(C)c1	1.7%[9.22 µM]	.	.	.	.	.
CN(C)c1ccc(N=Nc2ccc(S(N)(=O)=O)cc2)cc1	.	2.82µM*	?	20.6µM*	1µM*	2.69µM*
O=C1C(C=Nc2ccccc2O)=C(O)c2ccccc21	35.5µM*	?	?	16.9%	?	?
COC(=O)Cn1ncc(N(C)Cc2ccccc2)c(Cl)c1=O	.	?	?	?	2.51µM*	12µM*
COc1cccc(OCc2cc(C(=O)N3CCCC3c3ccccn3)no2)c1 (centres undefined)	.	2.82µM*	?	?	2.24µM*	15.1µM*
COc1ccc(-c2nc(C#N)c(NCCc3ccccc3)o2)cc1OC	15.8µM*	?	?	8.2µM*	?	6.75µM*
O=c1c(-c2ccccc2)c(-c2ccccc2)oc2cc(O)cc(O)c12	.	-1.0%	-22.5%	-0.1%	0.0%	-12.9%
COC(=O)c1ccccc1NC(=O)C1CCN(C(=O)N2CC(C)Oc3ccccc32)CC1 (centres undefined)	.	.	.	.	.	4.78µM*
COc1ccc(-n2c(SCC(=O)Nc3cccc(C)c3C)nc3c([nH]c4ccccc43)c2=O)cc1	.	.	.	.	.	-2.9%
Cc1cc(=O)[nH]c(N/N=C/c2c(C)nn(-c3ccccc3)c2C)n1	-3.6%	-1.5%	9.6%	-5.5%	-5.8%	-19.1%
C/C(=N/NC(=O)c1ccco1)c1cccc(NC(=O)c2ccc(C)o2)c1	16.8%	19.2%	-7.5%	4.6%	-1.3%	15.1µM*
Cc1ccc(NC(=O)c2noc3c2CCCCC3)cc1	11.2µM*	0.501µM*	?	?	0.562µM*	9.53µM*
Cc1ccc(Nc2c(-c3ccc(N4CCOCC4)cc3)nc3cccc(C)n23)cc1	-3.7%	.	.	.	.	?
O=C(Nc1nc(-c2ccccn2)cs1)c1cc2ccccc2o1	-77.1%	3.8%	?	-7.7%	9.0%	5.36µM*
COc1ccccc1CCNC(=O)c1cccn1-c1nnc(N2CCCC2)s1	.	.	.	.	.	3.2%
COc1ccc(CNC(=O)c2cc3sccc3n2Cc2ccc(C)cc2)cc1	14.4%	.	.	.	.	-12.0%
